Assays:
Test in all cases: log2 ratio of Biotin-Ahx-Ub-VS probe labelling (fragment/DMSO); higher = less target engagement (more negative = stronger competition), active = hit call of the paper (q ≤ 0.05, log2 ratio ≤ -1)
Details in all cases: compound concentration: 200 uM; treatment time: 3 h
USP34 = USP34 (UniProt Q70CQ2)
In short: (§1)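 Labelling with Biotin-Ahx-Ub-VS (0.5 µM final, 1 h) followed a 3 h triplicate treatment of HEK293T lysate (495 µg per sample, Tris/CHAPS/IGEPAL buffer with protease inhibitors) with fragment at 200 µM or vehicle. Labelled DUBs were NeutrAvidin-enriched, digested with LysC and trypsin, and run by diaPASEF LC-MS/MS. The values, average log2 fragment/vehicle ratios by unpaired t-test, come from global-median-normalised Spectronaut label-free quantities. Proteins with ≥2 unique peptides were used.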

USP36 = target: T1, USP36 (UniProt Q9P275)
T1 sequence (whole entry): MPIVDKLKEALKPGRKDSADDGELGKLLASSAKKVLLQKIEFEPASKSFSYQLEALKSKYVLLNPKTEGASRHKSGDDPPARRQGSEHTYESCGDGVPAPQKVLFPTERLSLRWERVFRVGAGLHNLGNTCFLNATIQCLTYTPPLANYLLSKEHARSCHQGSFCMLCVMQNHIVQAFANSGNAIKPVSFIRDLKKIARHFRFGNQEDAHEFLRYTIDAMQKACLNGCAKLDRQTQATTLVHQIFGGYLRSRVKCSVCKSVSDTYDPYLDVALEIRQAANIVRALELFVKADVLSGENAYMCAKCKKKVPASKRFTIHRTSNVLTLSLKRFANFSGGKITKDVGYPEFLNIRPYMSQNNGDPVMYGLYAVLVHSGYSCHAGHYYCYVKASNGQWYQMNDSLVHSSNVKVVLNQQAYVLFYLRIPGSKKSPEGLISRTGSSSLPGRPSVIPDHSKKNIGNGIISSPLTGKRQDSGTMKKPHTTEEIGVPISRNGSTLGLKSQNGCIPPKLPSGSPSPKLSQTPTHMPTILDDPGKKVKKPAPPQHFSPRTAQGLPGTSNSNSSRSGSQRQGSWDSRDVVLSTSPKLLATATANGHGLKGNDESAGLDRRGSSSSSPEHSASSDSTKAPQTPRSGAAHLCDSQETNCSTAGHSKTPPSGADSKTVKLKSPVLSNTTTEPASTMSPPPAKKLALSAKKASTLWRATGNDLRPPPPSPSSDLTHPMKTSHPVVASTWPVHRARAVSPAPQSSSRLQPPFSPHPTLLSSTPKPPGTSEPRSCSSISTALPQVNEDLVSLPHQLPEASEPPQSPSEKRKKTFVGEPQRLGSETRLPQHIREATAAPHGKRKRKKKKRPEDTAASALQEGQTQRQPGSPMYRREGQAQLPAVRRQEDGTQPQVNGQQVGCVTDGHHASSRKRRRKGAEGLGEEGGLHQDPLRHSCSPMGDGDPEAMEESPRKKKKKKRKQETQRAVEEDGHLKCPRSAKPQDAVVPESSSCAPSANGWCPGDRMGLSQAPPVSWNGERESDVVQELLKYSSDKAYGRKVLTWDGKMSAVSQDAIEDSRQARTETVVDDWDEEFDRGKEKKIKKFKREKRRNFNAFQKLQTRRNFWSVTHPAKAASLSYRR
In short: as §1

USP38 = target: T2, USP38 (UniProt Q8NB14)
T2 sequence (whole entry): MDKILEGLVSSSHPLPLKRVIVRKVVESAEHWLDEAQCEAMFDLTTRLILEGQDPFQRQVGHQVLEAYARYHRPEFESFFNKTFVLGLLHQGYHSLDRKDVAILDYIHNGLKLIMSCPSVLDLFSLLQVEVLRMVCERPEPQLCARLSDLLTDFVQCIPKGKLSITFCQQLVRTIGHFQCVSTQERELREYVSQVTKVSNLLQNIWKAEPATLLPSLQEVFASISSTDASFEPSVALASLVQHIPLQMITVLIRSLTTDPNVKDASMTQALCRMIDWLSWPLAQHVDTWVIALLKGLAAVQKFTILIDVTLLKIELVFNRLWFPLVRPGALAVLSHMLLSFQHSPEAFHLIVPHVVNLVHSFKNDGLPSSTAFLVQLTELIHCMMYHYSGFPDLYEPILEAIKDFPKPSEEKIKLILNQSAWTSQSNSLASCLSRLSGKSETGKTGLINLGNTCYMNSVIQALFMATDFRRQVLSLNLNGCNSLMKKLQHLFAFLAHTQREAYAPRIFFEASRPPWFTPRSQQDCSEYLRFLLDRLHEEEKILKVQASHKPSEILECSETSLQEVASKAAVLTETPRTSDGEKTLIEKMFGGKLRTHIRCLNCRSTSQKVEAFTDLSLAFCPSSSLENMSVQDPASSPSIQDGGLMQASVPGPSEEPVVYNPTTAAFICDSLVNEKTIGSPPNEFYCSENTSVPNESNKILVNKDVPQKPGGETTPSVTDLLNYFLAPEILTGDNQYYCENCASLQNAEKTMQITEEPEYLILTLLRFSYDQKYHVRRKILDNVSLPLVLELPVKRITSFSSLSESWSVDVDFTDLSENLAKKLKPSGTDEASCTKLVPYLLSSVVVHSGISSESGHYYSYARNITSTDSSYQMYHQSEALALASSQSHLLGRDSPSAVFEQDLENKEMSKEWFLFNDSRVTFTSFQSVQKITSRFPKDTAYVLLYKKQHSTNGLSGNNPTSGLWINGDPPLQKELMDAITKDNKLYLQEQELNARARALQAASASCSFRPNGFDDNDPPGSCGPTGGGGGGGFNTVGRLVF
In short: as §1

USP39 = target: T3, USP39 (UniProt Q53GS9)
T3 sequence (whole entry): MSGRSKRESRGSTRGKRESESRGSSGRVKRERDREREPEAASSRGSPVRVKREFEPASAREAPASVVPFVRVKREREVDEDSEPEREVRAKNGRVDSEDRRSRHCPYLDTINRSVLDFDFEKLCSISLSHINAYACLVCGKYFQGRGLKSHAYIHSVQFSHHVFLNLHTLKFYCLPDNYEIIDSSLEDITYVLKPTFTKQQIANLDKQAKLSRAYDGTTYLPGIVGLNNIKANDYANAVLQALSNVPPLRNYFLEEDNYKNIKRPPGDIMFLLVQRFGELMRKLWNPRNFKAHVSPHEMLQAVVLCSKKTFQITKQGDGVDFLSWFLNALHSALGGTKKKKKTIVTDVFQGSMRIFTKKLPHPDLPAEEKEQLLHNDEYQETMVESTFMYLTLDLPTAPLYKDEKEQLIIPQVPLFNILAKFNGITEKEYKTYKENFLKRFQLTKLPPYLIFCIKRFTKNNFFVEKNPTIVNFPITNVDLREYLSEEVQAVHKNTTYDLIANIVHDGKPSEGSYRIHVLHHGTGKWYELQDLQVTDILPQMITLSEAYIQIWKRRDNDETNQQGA
In short: as §1

USP4 = target: T4, USP4 (UniProt Q13107)
T4 sequence (whole entry): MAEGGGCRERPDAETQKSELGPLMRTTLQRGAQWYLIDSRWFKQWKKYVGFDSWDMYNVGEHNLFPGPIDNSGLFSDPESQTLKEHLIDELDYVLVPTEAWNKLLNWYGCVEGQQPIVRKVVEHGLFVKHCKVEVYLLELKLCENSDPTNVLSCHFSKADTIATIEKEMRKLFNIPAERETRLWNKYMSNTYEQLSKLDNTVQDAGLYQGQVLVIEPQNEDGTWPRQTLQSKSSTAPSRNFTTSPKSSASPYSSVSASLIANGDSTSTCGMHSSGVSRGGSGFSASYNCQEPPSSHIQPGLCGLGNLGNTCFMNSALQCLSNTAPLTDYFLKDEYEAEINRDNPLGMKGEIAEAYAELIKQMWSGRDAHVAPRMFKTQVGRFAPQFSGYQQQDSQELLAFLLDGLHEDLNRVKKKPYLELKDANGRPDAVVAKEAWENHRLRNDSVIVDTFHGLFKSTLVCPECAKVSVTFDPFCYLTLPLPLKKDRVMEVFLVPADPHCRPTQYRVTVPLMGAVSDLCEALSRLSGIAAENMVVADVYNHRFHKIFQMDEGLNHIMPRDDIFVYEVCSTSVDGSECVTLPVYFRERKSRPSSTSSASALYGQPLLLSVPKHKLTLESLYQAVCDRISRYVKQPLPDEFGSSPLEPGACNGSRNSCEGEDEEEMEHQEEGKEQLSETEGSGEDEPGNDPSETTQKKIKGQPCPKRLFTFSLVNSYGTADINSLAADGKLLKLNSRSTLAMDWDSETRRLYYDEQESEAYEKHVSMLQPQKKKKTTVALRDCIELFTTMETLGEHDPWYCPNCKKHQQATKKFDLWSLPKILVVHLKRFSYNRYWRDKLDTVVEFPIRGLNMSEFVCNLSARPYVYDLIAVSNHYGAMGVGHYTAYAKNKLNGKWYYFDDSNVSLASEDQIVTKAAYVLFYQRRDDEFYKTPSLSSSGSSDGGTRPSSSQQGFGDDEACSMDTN
In short: as §1

Measured: log2 ratio of Biotin-Ahx-Ub-VS probe labelling

Sequence of USP34 (Q70CQ2 whole entry, the tested form may be a part): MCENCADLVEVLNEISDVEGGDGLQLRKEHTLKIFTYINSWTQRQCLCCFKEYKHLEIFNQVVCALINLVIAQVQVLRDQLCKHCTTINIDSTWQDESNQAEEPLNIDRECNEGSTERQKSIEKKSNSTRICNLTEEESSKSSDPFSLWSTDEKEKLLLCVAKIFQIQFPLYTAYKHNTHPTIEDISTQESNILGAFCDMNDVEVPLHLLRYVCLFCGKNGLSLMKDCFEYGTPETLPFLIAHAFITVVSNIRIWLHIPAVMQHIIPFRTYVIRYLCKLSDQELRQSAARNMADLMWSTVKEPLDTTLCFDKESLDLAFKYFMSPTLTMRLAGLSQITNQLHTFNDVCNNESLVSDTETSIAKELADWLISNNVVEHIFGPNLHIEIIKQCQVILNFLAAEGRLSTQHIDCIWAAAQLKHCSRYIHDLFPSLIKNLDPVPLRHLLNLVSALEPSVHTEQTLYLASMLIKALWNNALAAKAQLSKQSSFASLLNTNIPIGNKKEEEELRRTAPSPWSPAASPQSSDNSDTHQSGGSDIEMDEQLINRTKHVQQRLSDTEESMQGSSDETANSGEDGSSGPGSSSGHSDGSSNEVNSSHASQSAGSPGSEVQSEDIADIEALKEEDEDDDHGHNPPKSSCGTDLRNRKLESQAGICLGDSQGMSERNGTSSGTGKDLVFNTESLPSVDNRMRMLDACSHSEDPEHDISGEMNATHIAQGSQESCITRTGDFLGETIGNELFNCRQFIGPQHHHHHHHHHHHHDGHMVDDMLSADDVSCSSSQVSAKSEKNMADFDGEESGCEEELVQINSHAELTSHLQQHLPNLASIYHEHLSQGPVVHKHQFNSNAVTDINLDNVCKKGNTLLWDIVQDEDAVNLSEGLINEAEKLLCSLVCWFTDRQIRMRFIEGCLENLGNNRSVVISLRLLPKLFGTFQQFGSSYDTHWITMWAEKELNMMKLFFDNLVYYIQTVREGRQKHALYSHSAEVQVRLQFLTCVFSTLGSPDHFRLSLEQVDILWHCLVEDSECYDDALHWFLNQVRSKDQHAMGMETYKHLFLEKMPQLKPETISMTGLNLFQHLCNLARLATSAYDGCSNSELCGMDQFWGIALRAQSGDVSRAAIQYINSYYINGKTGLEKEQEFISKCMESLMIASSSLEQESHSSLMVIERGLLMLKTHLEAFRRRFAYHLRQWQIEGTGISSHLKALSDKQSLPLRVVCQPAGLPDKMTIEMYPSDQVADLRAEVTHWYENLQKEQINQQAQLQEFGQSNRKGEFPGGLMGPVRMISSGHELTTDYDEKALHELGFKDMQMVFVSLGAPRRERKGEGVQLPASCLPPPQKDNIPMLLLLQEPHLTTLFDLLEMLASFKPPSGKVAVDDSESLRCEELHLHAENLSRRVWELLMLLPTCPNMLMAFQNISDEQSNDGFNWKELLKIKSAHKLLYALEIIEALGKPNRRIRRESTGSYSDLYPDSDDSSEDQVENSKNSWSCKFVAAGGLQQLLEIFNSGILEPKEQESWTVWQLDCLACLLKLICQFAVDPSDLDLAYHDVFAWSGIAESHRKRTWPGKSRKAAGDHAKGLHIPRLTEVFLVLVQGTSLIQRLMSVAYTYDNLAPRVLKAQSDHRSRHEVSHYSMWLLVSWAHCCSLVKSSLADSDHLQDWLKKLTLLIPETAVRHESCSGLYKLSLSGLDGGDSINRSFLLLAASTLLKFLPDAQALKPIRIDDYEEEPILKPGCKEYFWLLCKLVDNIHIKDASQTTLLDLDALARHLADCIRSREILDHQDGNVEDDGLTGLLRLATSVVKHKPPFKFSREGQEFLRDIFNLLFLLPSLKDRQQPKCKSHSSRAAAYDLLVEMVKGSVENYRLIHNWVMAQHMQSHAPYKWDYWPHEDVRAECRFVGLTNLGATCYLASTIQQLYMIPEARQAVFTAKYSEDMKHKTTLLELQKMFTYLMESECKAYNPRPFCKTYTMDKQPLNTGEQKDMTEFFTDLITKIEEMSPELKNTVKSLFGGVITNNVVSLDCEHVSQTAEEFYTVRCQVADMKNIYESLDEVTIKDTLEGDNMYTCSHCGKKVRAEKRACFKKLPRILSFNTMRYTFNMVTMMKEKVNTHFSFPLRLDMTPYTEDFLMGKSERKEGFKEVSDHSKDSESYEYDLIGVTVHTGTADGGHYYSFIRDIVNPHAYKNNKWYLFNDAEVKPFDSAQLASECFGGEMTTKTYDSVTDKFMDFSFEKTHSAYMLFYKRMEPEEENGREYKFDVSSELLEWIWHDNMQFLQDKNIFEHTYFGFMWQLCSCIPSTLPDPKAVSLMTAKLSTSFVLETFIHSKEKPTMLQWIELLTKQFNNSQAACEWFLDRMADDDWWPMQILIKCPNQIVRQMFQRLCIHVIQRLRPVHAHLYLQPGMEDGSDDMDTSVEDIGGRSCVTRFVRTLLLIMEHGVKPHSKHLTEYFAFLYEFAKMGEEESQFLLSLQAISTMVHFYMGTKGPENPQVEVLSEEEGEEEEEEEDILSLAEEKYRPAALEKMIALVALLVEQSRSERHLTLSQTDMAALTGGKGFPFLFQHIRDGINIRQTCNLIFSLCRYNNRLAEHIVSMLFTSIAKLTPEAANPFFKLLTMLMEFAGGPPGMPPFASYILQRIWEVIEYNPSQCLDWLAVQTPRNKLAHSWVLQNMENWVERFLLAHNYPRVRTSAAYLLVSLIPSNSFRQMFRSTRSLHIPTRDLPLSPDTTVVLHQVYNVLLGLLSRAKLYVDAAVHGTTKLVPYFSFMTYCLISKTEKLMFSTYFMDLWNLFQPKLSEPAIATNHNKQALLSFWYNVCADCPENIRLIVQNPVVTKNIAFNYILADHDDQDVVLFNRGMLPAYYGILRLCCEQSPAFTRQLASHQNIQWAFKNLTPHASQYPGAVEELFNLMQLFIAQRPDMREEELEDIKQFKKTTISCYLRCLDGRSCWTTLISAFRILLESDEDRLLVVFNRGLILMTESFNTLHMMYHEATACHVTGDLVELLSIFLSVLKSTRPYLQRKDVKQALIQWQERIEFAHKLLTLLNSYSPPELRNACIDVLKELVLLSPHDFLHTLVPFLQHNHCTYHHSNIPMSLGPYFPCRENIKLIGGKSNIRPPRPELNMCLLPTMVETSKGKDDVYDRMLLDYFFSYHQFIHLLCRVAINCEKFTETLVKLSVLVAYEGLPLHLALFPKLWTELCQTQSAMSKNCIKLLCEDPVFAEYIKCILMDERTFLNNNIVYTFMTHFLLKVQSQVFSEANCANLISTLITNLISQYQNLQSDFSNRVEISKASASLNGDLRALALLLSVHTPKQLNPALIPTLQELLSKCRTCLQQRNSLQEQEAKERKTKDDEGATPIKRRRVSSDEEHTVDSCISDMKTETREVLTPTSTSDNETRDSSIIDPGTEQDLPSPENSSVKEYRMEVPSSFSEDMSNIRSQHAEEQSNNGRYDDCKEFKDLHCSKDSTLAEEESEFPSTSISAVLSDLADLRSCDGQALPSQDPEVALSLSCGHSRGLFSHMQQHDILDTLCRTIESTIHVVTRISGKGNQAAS

CC(=O)Nc1ccc(NC(=O)CCl)cc1
inactive: USP34 -0.128 | USP36 -0.0191 | USP38 0.0936 | USP39 0.432 | USP4 -0.163
